{"source": "ChEMBL document CHEMBL3433997", "about": "“St. Jude Leishmania screening dataset” (2016)", "assay_type_in_all_cases": "functional", "key": {"[1]": {"target": "Solute carrier family 2, facilitated glucose transporter member 1 (Homo sapiens) (UniProt P11166)", "sequence (P11166 whole entry)": "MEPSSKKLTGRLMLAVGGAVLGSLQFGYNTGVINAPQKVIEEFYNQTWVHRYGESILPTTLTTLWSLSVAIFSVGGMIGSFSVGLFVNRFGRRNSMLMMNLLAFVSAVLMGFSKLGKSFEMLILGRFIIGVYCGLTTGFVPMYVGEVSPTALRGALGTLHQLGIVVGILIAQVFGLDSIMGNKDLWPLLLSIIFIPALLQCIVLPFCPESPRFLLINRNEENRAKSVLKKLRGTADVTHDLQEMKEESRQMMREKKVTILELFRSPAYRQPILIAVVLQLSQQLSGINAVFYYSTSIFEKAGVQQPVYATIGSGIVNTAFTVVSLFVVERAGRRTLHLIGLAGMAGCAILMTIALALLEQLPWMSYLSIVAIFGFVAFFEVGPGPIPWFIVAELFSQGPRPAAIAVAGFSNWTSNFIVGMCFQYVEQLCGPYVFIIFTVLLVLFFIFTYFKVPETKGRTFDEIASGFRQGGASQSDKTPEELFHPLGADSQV", "assay": "ST_JUDE_LEISH: Cytotoxicity at 2uM final concentration against transgenic Leishmania Mexicana promastigotes LmGLUT1 that are glucose transport deficient and complemented with the human glucose transporter GLUT1. Activity is measured by DNA content using SYBR green in vitro"}, "[2]": {"target": "Hexose transporter 1 (Plasmodium falciparum) (UniProt O97467)", "assay": "ST_JUDE_LEISH: Cytotoxicity at 2uM final concentration against transgenic Leishmania Mexicana promastigotes LmPfHT that are glucose transport deficient and complemented with the Plasmodium falciparum hexose transporter. Activity is measured by DNA content using SYBR green in vitro"}, "[3]": {"target": "Glucose transporter (Leishmania mexicana) (UniProt O61059)", "assay": "ST_JUDE_LEISH: Cytotoxicity at 2uM final concentration against transgenic Leishmania Mexicana promastigotes LmGT2 that are glucose transport deficient and complemented with the L. Mexicana glucose transporter 2. Activity is measured by DNA content using SYBR green in vitro"}}}
{"smiles": "CC1CCCN(Cc2c(O)ccc3c(O)c(-c4nc5ccccc5s4)c(=N)oc23)C1", "note": "(configuration not stated)", "values": [{"measurement": "inhibition", "setting": "[1]", "result": 3.47, "unit": "%"}, {"measurement": "inhibition", "setting": "[2]", "result": 8.25, "unit": "%"}, {"measurement": "inhibition", "setting": "[3]", "result": 0.96, "unit": "%"}]}
{"smiles": "N#CC(c1ccc(Cl)cc1)c1ccc2c(C(F)(F)F)cc(C(F)(F)F)nc2n1", "note": "(configuration not stated)", "values": [{"measurement": "inhibition", "setting": "[1]", "result": 2.34, "unit": "%"}, {"measurement": "inhibition", "setting": "[2]", "result": 2.87, "unit": "%"}, {"measurement": "inhibition", "setting": "[3]", "result": 0.92, "unit": "%"}]}
{"smiles": "O=C(COc1ccccc1Cl)N1CCc2cc3nccc(N4CCN5CCC[C@H]5C4)c3cc21", "values": [{"measurement": "inhibition", "setting": "[1]", "result": 6.5, "unit": "%"}, {"measurement": "inhibition", "setting": "[2]", "result": 5.14, "unit": "%"}, {"measurement": "inhibition", "setting": "[3]", "result": 6.01, "unit": "%"}]}
{"smiles": "CC(C)(C)c1ccc(-c2nnc(N)nc2N)cc1", "values": [{"measurement": "inhibition", "setting": "[1]", "result": 1.1, "unit": "%"}, {"measurement": "inhibition", "setting": "[2]", "result": 0.43, "unit": "%"}, {"measurement": "inhibition", "setting": "[3]", "result": 0.09, "unit": "%"}]}
